Inconclusive results are not listed. Active and inactive are the calls of the source. Unless noted, the call rests on the fitted dose curve; in most records, active means well fitted curve in the direction sought with a large enough effect in the repeat runs; inconclusive means weak or mixed curves; inactive means flat fitted curve, though single readings scatter.
Tests used:
[1] = qHTS assay to test for compound auto fluorescence at 535 nm (green) in HEK293 cells (AID 720680)
[2] = qHTS assay to test for compound auto fluorescence at 460 nm (blue) in HEK293 cell free culture (AID 720681)
How it was run: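 Compounds were added to cell-free DMEM with 10% FBS and fluorescence read directly. The blue channel used 405 nm excitation and 460 nm emission, with triamterene as the reference fluorophore.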

[3] = qHTS assay to test for compound auto fluorescence at 535 nm (green) in HEK293 cell free culture (AID 720682)
How it was run: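 Each library compound, or DMSO control, is added by pintool to medium alone, comprising DMEM and 10% FBS. Emission at 535 nm following 485 nm excitation is quantified against fluorescein.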

[4] = qHTS assay to test for compound auto fluorescence at 590 nm (red) in HEK293 cell free culture (AID 720683)
How it was run: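 Cell-free wells of DMEM with 10% FBS received compound, and intrinsic fluorescence was read at excitation/emission 540/590 nm. Values expressed as equivalence to Rose Bengal sodium.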

[5] = qHTS assay to test for compound auto fluorescence at 590 nm (red) in HepG2 cell free culture (AID 720684)
How it was run: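 Auto fluorescence equivalency versus Rose Bengal sodium, red channel Ex/Em 540/590 nm; compounds in cell-free MEM/10% FBS; DMSO vehicle control.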

[6] = qHTS assay to test for compound auto fluorescence at 460 nm (blue) in HepG2 cell free culture (AID 720685)
How it was run: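 Cell-free plates of MEM plus 10% FBS received 23 nL compound or DMSO vehicle; blue-channel (405/460 nm) intensity scored against triamterene as reference fluorophore.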

[7] = qHTS assay to test for compound auto fluorescence at 535 nm (green) in HepG2 cell free culture (AID 720686)
[8] = qHTS assay to test for compound auto fluorescence at 460 nm (blue) in HepG2 cells (AID 720687)
How it was run: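 HepG2 cells in MEM with 10% FBS, attached overnight at 37 C, were exposed to compound or DMSO for 1 hr at 37 C, 5% CO2. Blue fluorescence was read at 405/460 nm, with triamterene as reference fluorophore.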

[9] = biological target: Glucocorticoid receptor (Homo sapiens) (UniProt P04150); assay: qHTS assay to identify small molecule agonists of the glucocorticoid receptor (GR) signaling pathway (AID 720691; active means well fitted activation curve with a large enough effect in the signal ratio in the repeat runs, not every such curve was filed as active; the % refers to the signal ratio)
How it was run: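 Compounds in DMSO, alongside positive controls, were added to GR-bla HeLa reporter cells and incubated 18 h at 37 C; GRE-driven beta-lactamase was detected by fluorescence after 2 h with FRET substrate at room temperature.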

[10] = biological target: Glucocorticoid receptor (Homo sapiens) (UniProt P04150); assay: qHTS assay to identify small molecule antagonists of the glucocorticoid receptor (GR) signaling pathway (AID 720692; active means well fitted inhibition curve with a large enough effect in the signal ratio in the repeat runs, not every such curve was filed as active; the % refers to the signal ratio)
How it was run: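 In a 1536-well cell format, compounds were added 4 h after seeding GR-bla HeLa cells, together with dexamethasone at 5 nM final; reporter activity was measured by FRET-substrate fluorescence following 18 h at 37 C.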
On the % scale 0 is the no-effect control and ±100 the full control effect.

Chain of Glucocorticoid receptor (Homo sapiens) (P04150 whole entry, looked up): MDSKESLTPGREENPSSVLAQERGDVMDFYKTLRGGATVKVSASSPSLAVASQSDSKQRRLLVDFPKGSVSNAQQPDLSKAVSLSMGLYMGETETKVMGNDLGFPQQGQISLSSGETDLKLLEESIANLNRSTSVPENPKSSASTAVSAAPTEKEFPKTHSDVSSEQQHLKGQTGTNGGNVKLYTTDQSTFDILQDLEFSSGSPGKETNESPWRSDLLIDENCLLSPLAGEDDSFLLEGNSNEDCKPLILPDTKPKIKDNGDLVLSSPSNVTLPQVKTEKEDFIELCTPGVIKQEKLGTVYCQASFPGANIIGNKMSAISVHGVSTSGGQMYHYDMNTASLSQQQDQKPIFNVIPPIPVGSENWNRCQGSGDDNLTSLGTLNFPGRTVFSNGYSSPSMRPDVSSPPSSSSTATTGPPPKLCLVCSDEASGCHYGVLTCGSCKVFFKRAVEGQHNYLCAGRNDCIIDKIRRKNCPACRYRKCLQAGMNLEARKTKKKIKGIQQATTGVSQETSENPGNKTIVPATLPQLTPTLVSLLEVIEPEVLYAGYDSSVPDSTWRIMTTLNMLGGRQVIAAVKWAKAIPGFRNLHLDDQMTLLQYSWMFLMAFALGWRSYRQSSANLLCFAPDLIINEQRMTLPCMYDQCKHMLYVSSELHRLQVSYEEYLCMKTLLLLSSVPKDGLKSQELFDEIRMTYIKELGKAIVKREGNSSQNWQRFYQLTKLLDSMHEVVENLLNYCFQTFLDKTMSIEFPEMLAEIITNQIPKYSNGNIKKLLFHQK

[Cu+]
inactive: Potency [1] | Potency [2] | Potency [3] | Potency [4] | Potency [5] | Potency [6] | Potency [7] | Potency [8]

CNc1ccc([N+](=O)[O-])cc1
inactive: Potency [1] | Potency [2] | Potency [3] | Potency [4] | Potency [5] | Potency [6] | Potency [7] | Potency [8]

OC1CCCc2ccccc21 (centres undefined)
inactive: Potency [1] | Potency [2] | Potency [3] | Potency [4] | Potency [5] | Potency [6] | Potency [7] | Potency [8]

O=C1C(c2[nH]c3ccc(S(=O)(=O)O)cc3c2O)=Nc2ccc(S(=O)(=O)O)cc21
inactive: Potency [1] | Potency [2] | Potency [3] | Potency [4] | Potency [5] | Potency [6] | Potency [7] | Potency [8]

CCCCC/C=C\C/C=C\CCCCCCCC(=O)O
inactive: Potency [1] | Potency [2] | Potency [3] | Potency [4] | Potency [5] | Potency [6] | Potency [7] | Potency [8]

CCOC(=O)c1ccc(C2CCC(NC[C@H](O)COc3ccc(O)c(NS(C)(=O)=O)c3)CC2)cc1 (some centres undefined)
inactive: Potency [1] | Potency [2] | Potency [3] | Potency [4] | Potency [5] | Potency [6] | Potency [7] | Potency [8]

c1cnccn1
inactive: Potency [1] | Potency [2] | Potency [3] | Potency [4] | Potency [5] | Potency [6] | Potency [7]

C#C[C@]1(OC(C)=O)CC[C@H]2[C@@H]3CCC4=C/C(=N/O)CC[C@@H]4[C@H]3CC[C@@]21CC
inactive: Potency [1] | Potency [2] | Potency [3] | Potency [4] | Potency [5] | Potency [6] | Potency [7]

CCn1c2ccccc2c2cc([N+](=O)[O-])ccc21
inactive: Potency [1] | Potency [2] | Potency [3] | Potency [4] | Potency [5] | Potency [6] | Potency [7] | Potency [8]

CCCCCC/C=C\CCCCCCCC(=O)O
inactive: Potency [1] | Potency [2] | Potency [3] | Potency [4] | Potency [5] | Potency [6] | Potency [7] | Potency [8]

Clc1sc(Cl)c(Cl)c1Cl
inactive: Potency [1] | Potency [2] | Potency [3] | Potency [4] | Potency [5] | Potency [6] | Potency [7]

Cc1cccc(C(=O)O)c1O
inactive: Potency [1] | Potency [2] | Potency [3] | Potency [4] | Potency [5] | Potency [6] | Potency [7] | Potency [8] | Potency [9]

O=[N+]([O-])c1ccc(O)cc1C(F)(F)F
inactive: Potency [1] | Potency [2] | Potency [3] | Potency [4] | Potency [5] | Potency [6] | Potency [7] | Potency [8] | Potency [9]

c1ccc(C(O[C@@H]2CCCN(CCc3ccc4c(c3)OCO4)C2)c2ccccc2)cc1
inactive: Potency [1] | Potency [2] | Potency [3] | Potency [4] | Potency [5] | Potency [6] | Potency [7] | Potency [8] | Potency [9]

CCCCCC(C)OC(=O)COc1ccc(Cl)c2cccnc12 (centres undefined)
inactive: Potency [1] | Potency [2] | Potency [3] | Potency [4] | Potency [5] | Potency [6] | Potency [7] | Potency [8] | Potency [9]

O=C1CCc2ccc(OCCCCN3CCN(c4cccc(Cl)c4Cl)CC3)cc2N1
inactive: Potency [1] | Potency [2] | Potency [3] | Potency [4] | Potency [5] | Potency [6] | Potency [7] | Potency [8] | Potency [9]

COC1=C(OC)C(=O)C(CCCCCCCCCCO)=C(C)C1=O
inactive: Potency [1] | Potency [2] | Potency [3] | Potency [4] | Potency [5] | Potency [6] | Potency [7] | Potency [8] | Potency [9]

O=C(O)c1cc(-c2ccc(F)cc2F)ccc1O
inactive: fluorescence, % of fluorescein [1] 0.0391% [at 18.6 µM] | fluorescence, % of fluorescent control [2] 0.0528% [at 18.6 µM] | activity change [3] -0.026% [at 18.6 µM, hits give high values] | fluorescence, % of fluorescent control [4] -0.0186% [at 18.6 µM] | fluorescence, % of Rose Bengal [5] -0.0804% [at 18.6 µM] | fluorescence, % of fluorescent control [6] -0.0315% [at 18.6 µM] | fluorescence, % of fluorescein control [7] -0.0114% [at 18.6 µM] | fluorescence, % of fluorescent control [8] -0.098% [at 18.6 µM] | Potency [9]

CCOC(=O)Cn1cccc1-c1nc(-c2ccc(OC)cc2)c(-c2ccc(OC)cc2)s1
inactive: Potency [1] | Potency [2] | Potency [3] | Potency [4] | Potency [5] | Potency [6] | Potency [7] | Potency [8] | Potency [9]

CN(C)c1ccc(C(=C2C=CC(=[N+](C)C)C=C2)c2ccc(N(C)C)cc2)cc1
inactive: Potency [1] | Potency [2] | Potency [3] | Potency [4] | Potency [5] | Potency [6] | Potency [7] | Potency [8] | Potency [9]

CC(CCc1ccccc1)NCC(O)c1ccc(O)c(C(N)=O)c1 (centres undefined)
inactive: Potency [1] | Potency [2] | Potency [3] | Potency [4] | Potency [5] | Potency [6] | Potency [7] | Potency [8] | Potency [9]

C=Cc1cccc(C)c1
inactive: Potency [1] | Potency [2] | Potency [3] | Potency [4] | Potency [5] | Potency [6] | Potency [7] | Potency [8] | Potency [9]

Cc1cc(C(C)(C)C)cc(C)c1CC1=NCCN1
inactive: fluorescence, % of fluorescein [1] 0.178% [at 18.6 µM] | fluorescence, % of fluorescent control [2] 0.0078% [at 18.6 µM] | activity change [3] 0.0172% [at 18.6 µM, hits give high values] | fluorescence, % of fluorescent control [4] 0.0411% [at 18.6 µM] | fluorescence, % of Rose Bengal [5] -0.207% [at 18.6 µM] | fluorescence, % of fluorescent control [6] 0.411% [at 18.6 µM] | fluorescence, % of fluorescein control [7] -0.0122% [at 18.6 µM] | fluorescence, % of fluorescent control [8] 0.013% [at 18.6 µM] | Potency [9] | Potency [10]

— PubChem BioAssay (Tox21)
